Screening data deposited in PubChem by Broad Institute.
C2C12 statin – suppressors of simvastatin-induced myotoxicity in C2C12 myotubes; ATP luminescence, 48 h; scaled: DMSO 0, geranylgeraniol control 100; hit rate 0.78% among 330,000; rescue of ATP level, % at 7.49 µM;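 active means mean ATP rescue above about 67%, or every replicate alone reaching that limit, limit read from the data, passing the limit was not always enough; inconclusive means no clear call, values can overlap the other calls; inactive means mean under the limit and some replicate under it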;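 further: myotubes were challenged with 10 µM simvastatin during compound exposure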
TRPM1 prom inh – reduces MITF-dependent TRPM1 promoter luciferase signal; SK-MEL-5 TRPM1 promoter luciferase, 24 h; inhibition, % at 12.5 µM; hit rate 0.83% among 330,000;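 active means mean inhibition across replicates of 60% or more, whatever share of single replicates reaches that level; inconclusive means some that reach 60%, reason not given; inactive means mean inhibition across replicates below 60%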
MITF act – increases MITF-driven TRPM1 promoter luciferase signal; SK-MEL-5 TRPM1-promoter luciferase, 24 h; % of positive control, neutral wells = 0; activation, % at 12.5 µM; hit rate 0.75% among 300,000; AID 588334;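 active means mean activation of at least 80% with every replicate also reaching 80%; inconclusive means mean reaches 80% but some replicate falls short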;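 further: 0% = neutral control wells and 100% = parthenolide positive control wells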
Wnt act – Wnt/beta-catenin pathway activation. Wnt/beta-catenin reporter cell assay, activator, plate reader. activation, % at 9.35 µM. hit rate 1.2% among 300,000. AID 743398; in the data active means activation above about 30%, passing the limit was not always enough; inconclusive means no clear call, values can overlap the other calls;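 further: 0% = neutral control wells and 100% = positive control wells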
EBV LMP1 NFkB – Epstein-Barr LMP1 NF-kappaB reporter inhibition | LMP1-induced NF-kappaB luciferase reporter cells, luminescence | inhibition, % at 12.5 µM | hit rate 0.69% among 350,000 | AID 504558; in the data active means inhibition above about 41%; inconclusive means no clear call, values can overlap the other calls;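 further: 0% = neutral control wells and 100% = reference inhibitor control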
esBAF inh – blocks esBAF chromatin remodeling in mouse ES cells; reporter increase, % at 12.5 µM; Bmi1-luciferase knock-in reporter, 24 h; 100% = twice the neutral-well signal; hit rate 2% among 350,000; in the data active means activation above about 40%; inconclusive means no clear call, values can overlap the other calls;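 further: 0% = median of the plate's neutral control wells and 100% = double that signal; a rise in the Bmi1 reporter signal indicates esBAF inhibition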
An asterisk follows results filed as active; u = inconclusive; x = not tested or not shown. Hits are enriched below; roughly 4% of the tested compounds scored in any of these assays.

SMILES	C2C12 statin	TRPM1 prom inh	MITF act	Wnt act	EBV LMP1 NFkB	esBAF inh
COC(=O)Cn1c(=NC(=O)c2sc3ccccc3c2Cl)sc2cc(S(N)(=O)=O)ccc21	x	8.7	-6.3	-4.2	-0.4	x
Cc1c(NS(=O)(=O)c2cccc(C(=O)N3CCC(C(N)=O)CC3)c2)c(=O)n(-c2ccccc2)n1C	2.9	-11.0	18.6	-5.9	-1.2	-1.0
CCOC(=O)Cc1csc(NC(=O)CSc2nnc(C(C)C)n2CC)n1	-14.0	-2.0	2.2	-1.1	-10.0	-7.0
Oc1ccc(Br)cc1/C=N/n1cnc2ccccc21	25.2	-25.1	27.7	x	-10.8	53.4*
CCOC(=O)CC/C(C)=N\N=C1\SC(CC(=O)O)C(=O)N1c1ccccc1 (stereo not given)	-3.7	4.5	-5.6	2.9	44.1*	-15.9
C/C(=N/NC(=O)c1ccc2c(c1)OCO2)c1cccc([N+](=O)[O-])c1	-4.4	-126.4	126.3*	-1.8	-9.6	31.4
Clc1ccc2c(c1)C(N1CCNCC1)Cc1ccccc1S2 (stereo not given)	-30.1	94.2*	-94.3	x	-19.3	0.3
COc1ccc(NC(=O)Nc2ccc3c(c2)CCC3)cc1	-12.4	-103.9	104.6*	12.6	-26.6	51.6*
Cc1nc(NS(=O)(=O)c2ccccc2)sc1NC(=O)Nc1ccccc1	0.2	-12.3	7.0	-5.5	-6.4	-11.5
COC(=O)c1sccc1NC(=O)CCC1CCCCC1	-1.4	-1.1	x	0.2	-1.4	16.3
CCC(C#CCN1CCCCC1)(CC)OCCC#N	3.9	6.1	-2.7	x	0.3	-8.1
CCN1CCc2c(sc(NC(=O)c3ccc(S(=O)(=O)N4CCCC4)cc3)c2C(=O)NC)C1	x	74.3*	-71.9	2.2	-10.9	x
COc1ccc(S(=O)(=O)Nc2ccc3c(c2)C(=O)N([C@H](C)CO)C[C@H](C)[C@H](CN(C)C(=O)Nc2cccc4ccccc24)O3)cc1	18.7	x	x	x	x	-1.4
Cc1cc(C)n(-c2ccc(C(=O)Nc3ccc4c(c3)OCO4)cc2)n1	x	-66.3	64.4	9.1	-3.4	67.8*
COCCSc1ccccc1C(=O)NCc1ccc(S(N)(=O)=O)cc1	22.6	5.0	-4.2	-1.5	2.1	-4.6
C[C@H](CO)N1C[C@H](C)[C@H](CN(C)C)Oc2ccc(NC(=O)Cc3cn(C)c4ccccc34)cc2CC1=O	-6.0	x	x	x	x	-2.9
COc1ccc([C@@H]2CC(=O)c3c(O)cc(O)cc3O2)cc1O	4.4	-46.8	46.5	39.6*	-6.6	54.1*
CC1CCN(S(=O)(=O)c2ccc3c(c2)C(=NO)c2cc(S(=O)(=O)N4CCC(C)CC4)ccc2-3)CC1	-233.7	100.1*	-99.5	x	-166.2	-70.9
Cc1cccc(N2CCN(C(=O)c3ccnn3C)CC2)c1C	x	1.2	0.9	1.6	5.9	x
CCN1CCCC1CNC(=O)C(=O)NCc1ccccc1 (stereo not given)	-2.0	4.9	1.5	-1.8	-10.7	-2.1
Clc1cccc(CNc2ccn3nc(-c4ccc(OCc5ccccc5)cc4)cc3n2)c1	2.0	x	x	0.6	x	16.8
COc1ccc(S(=O)(=O)Nc2ccc3c(c2)CC(=O)N([C@H](C)CO)C[C@@H](C)[C@H](CN(C)Cc2ccc(C(F)(F)F)cc2)O3)cc1	78.9*	x	x	x	x	2.9
O=C(NC1Cc2ccccc2C1)[C@H]1[C@H](CO)[C@H]2Cn3c(ccc(C4=CCCC4)c3=O)[C@@H]1N2CC1CC1	1.2	x	x	x	x	-1.1
CC(=O)Oc1ccc2occ(C(=O)c3ccccc3)c2c1	x	x	x	-0.4	x	x
CCn1c(CNC(=O)c2cccc(C)c2)nnc1SCC(=O)NC1CCCC1	-3.9	8.5	-6.3	-3.7	4.0	5.7
SMILES	C2C12 statin	TRPM1 prom inh	MITF act	Wnt act	EBV LMP1 NFkB	esBAF inh
COc1ccc(C(=O)NCCC2=CCCCC2)cc1OC1CCN(C(C)C)CC1	-17.1	-28.7	27.1	15.9	-4.7	60.3*
Cc1cc2oc(=O)c(CC(=O)NCCCO)c(C)c2c2occ(C(C)(C)C)c12	-8.8	-17.4	26.5	5.4	-7.2	9.4
O=C1Nc2ccc(Br)cc2/C1=C/C(=O)c1ccccc1	x	75.2*	x	-8.8	-0.9	x
CCc1nnc(NS(=O)(=O)c2ccc(NC(=O)c3ccc(Cl)cc3)cc2)s1	x	-0.4	0.7	3.3	-5.1	x
COc1ccc(NCc2cc3cc(OC)ccc3[nH]c2=O)cc1	3.5	-2.8	6.9	3.7	1.7	22.9
c1csc(-c2nc(N3CCCCC3)no2)c1	79.3	-79.6	81.0*	35.3*	-20.6	u
COc1ccc(S(=O)(=O)Nc2ccccc2C(=O)OC2CCCN(C)C2)cc1OC (stereo not given)	81.8*	-3.8	3.7	x	-50.7	-11.3
O=[N+]([O-])c1ccc(NN=Cc2ccccc2O)nc1	5.3	-0.5	2.8	-7.9	1.6	-47.7
CC(=O)OC[C@@H]1CN(Cc2ccccc2)C[C@H](n2ccc3c(N)ncnc32)O1	-2.6	x	x	-0.7	x	5.4
Cc1cc(C)cc(NCc2cc(=O)oc3cc(C)c(O)cc23)c1	1.2	4.5	-5.4	-0.1	-2.1	-3.2
C[C@@H]1CCCCO[C@H](CN(C)Cc2ccncc2)[C@H](C)CN([C@@H](C)CO)C(=O)c2cc(NS(=O)(=O)c3cn(C)cn3)ccc2O1	x	x	x	x	x	0.7
O=C(CC1CCCC1)Nc1ccc(Br)cc1	-3.0	-82.2	u	18.1	-25.3	66.9*
COc1ccc(CCNC(=O)c2ccccc2NS(=O)(=O)c2cc(C(=O)O)ccc2OC)cc1	1.0	-5.2	-0.6	4.2	0.0	-2.8
CC(C)(C)c1ccc(C(=O)NCc2ccccc2)cc1	x	-88.3	88.4*	6.6	-23.9	x
Cc1ccc(SCc2[nH]nc3c2C(c2ccco2)C(C#N)=C(N)O3)cc1 (stereo not given)	13.1	0.0	2.0	x	12.8	-7.4
Clc1ccc(OCCCc2nc(-c3ccncc3)no2)c(Cl)c1	10.2	-6.6	9.3	-4.3	-2.3	-4.0
Cc1ccsc1C(=O)OCC(=O)N(C)C1CCCCC1	6.7	-16.5	15.9	48.4*	-18.1	-4.8
Cc1oc(-c2ccc(Cl)cc2)cc1C(=O)O	6.0	-44.2	43.0	22.7	-39.4	55.6*
CC(C)N(Cc1ccccc1)C(=O)c1cccs1	-4.5	-1.1	1.9	-1.7	2.8	1.4
OCCCn1c(CCCNc2nc(-c3cccc(Br)c3)cs2)nc2cc(Cl)c(N3CCCCC3)cc21	-2.7	-0.7	2.2	-7.4	0.0	-8.2
CN1CCN(C(=O)CCc2ccc(S(=O)(=O)NC3CCCCC3)cc2)CC1	-1.8	-4.7	7.6	-1.5	-3.6	1.0
COc1ccc(NC(=O)c2sc3nc(C)cc(C)c3c2N)cc1	-9.6	-104.2	104.5*	12.2	-38.3	u
CC1CN(c2ccccc2)CCN1C(=O)c1cc(COc2c(F)cccc2F)on1 (stereo not given)	-6.6	-9.4	10.3	-0.7	17.8	2.1
O=C(NC(=S)Nc1ncccn1)c1ccc(F)cc1	11.2	-94.9	101.2*	6.8	-7.3	62.3*
CCc1c(O)nc(SCC(=O)Nc2ccccc2)n(-c2ccccc2)c1=O	5.2	0.1	1.6	0.1	-34.3	1.0
COc1cccc(/C=C/C(=O)c2ccc[nH]2)c1	11.4	-50.1	41.9	x	-29.8	60.4*
